Screening results (PubChem BioAssay)
Rows were chosen to be rich in hits. Some 10% of all compounds tested hit in one or more screens of this group.
KB-3-1 tox = qHTS assay for MDR1-selective chemotherapeutics: Primary screen using the parental adenocarcinoma cell KB-3-1; AID 1347075, 2019; Potency, µM (doses to about 46.1 µM), hits mostly cytotoxic; KB-3-1 viability, CellTiter-Glo ATP luminescence, 72 h; 400,000 compounds, 1.4% hits; further: on the % scale 0 is the no-effect control and ±100 the full control effect; nearly all actives have a fitted effect of over 60% in size
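Screening of KB-3-1 cells (DMEM, 10% FBS, phenol-red free) ran from lowest to highest compound concentration; after 72 h at 37 °C viability was read luminescently and curves fitted.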
SW480 rerep = A quantitative high throughput screen for small molecules that induce DNA re-replication in SW480 colon adenocarcinoma cells | Potency, µM (titrated, usually from 46.1 µM), without a hit: at the top dose re-replication activation, most hits filed as activators | SW480 DNA re-replication, Hoechst DNA content imaging, 48 h | 340,000 compounds, 1.8% hits; further: % of control where 0% means no effect; nearly all actives have a fitted effect of over 55% in size
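First, 250 cells per well were seeded. Next, compound or vehicle (23 nL) was pinned in, plates sat 48 hr at 37 C. Finally Hoechst was added for 40 min before fluorescence scanning.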
MCF10A rereplic = A quantitative high throughput screen for small molecules that induce DNA re-replication in MCF 10a normal breast cells; MCF 10A DNA re-replication, Hoechst nuclear intensity, 48 h; Potency, µM (doses to about 46.1 µM), without a hit: at the highest dose activity, positive = re-replication, hits mostly activators; 350,000 compounds, 2.9% hits; further: % of control where 0% means no effect; nearly all actives have a fitted effect of over 50% in size
RORg inh = qHTS for inhibitors of ROR gamma transcriptional activity; Nuclear receptor ROR-gamma (Mus musculus), P51450; Drosophila S2 Gal4-RORgamma UAS-luciferase reporter, 20 h; Potency, µM (series often up to 53.6 µM), inactives show at the highest dose activity change, negative = inhibition, most hits filed as inhibitors; 310,000 compounds, 5.4% hits; AID 2551, 2010; further: on the % scale 0 is the no-effect control and ±100 the full control effect; nearly all actives have a fitted effect of over 60% in size
Target sequence (P51450 whole entry, looked up, the tested form may be a part): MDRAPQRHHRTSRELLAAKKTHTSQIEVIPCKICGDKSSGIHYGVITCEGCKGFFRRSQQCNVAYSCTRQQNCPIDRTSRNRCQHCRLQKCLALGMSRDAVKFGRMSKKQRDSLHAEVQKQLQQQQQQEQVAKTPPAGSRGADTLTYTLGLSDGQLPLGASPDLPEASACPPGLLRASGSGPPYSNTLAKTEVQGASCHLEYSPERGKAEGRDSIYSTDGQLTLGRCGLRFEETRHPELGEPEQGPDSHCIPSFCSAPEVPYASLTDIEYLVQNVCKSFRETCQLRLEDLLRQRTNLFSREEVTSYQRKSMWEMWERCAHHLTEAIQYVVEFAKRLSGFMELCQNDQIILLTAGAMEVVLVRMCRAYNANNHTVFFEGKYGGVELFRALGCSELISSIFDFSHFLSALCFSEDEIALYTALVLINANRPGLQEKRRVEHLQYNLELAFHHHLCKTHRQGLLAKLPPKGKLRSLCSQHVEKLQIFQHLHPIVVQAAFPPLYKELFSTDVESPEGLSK
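Read-out: Photinus luciferase luminescence; inhibitors lower reporter signal. Insect Schneider cells with Gal4-ROR gamma fusion under metallothionein promoter, UAS reporter; 700 uM final copper sulfate induction, 20 hr, ambient temperature.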
Gal4-VP16 FLuc = VP16 counterscreen qHTS for inhibitors of ROR gamma transcriptional activity | 310,000 compounds, 3.5% hits | Potency, µM (top dose mostly 53.6 µM), inactives show at the highest dose activity, negative = inhibition, hits mostly inhibitors | AID 2546, 2010 | Drosophila S2 Gal4-VP16 UAS-luciferase, luminescence, 20 h;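 further: Gal4-VP16 expression switched on by copper sulfate through the metallothionein promoter; on the % scale 0 is the no-effect control and ±100 the full control effect; nearly all actives have a fitted effect of over 50% in size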
KB-V1 cytotox = qHTS assay for MDR1-selective chemotherapeutics: Primary screen using the drug-selected MDR subline cells KB-V1. KB-V1 MDR cells viability, CellTiter-Glo, 72 h. Potency, µM (doses to about 46.1 µM), actives largely listed as cytotoxic. 400,000 compounds, 3.4% hits; further: on the % scale 0 is the no-effect control and ±100 the full control effect; nearly all actives have a fitted effect of over 60% in size
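KB-V1, DMEM (no phenol red) + 10% FBS; cpd pin-transferred, titration series; 72 h, 37 degrees C; CellTiter-Glo, luminescence. Data normalized, curve-fit.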
An asterisk follows results filed as active; i = inactive; ? = inconclusive; . = no result given; ! = not confirmed by another sample; [ ] = another dose, or the depositor's remark. The call rests on the fitted dose curve; in most records, active means well fitted curve in the direction sought with a large enough effect; inconclusive means small, poorly fitted or top-dose-only effect, or another doubt; inactive means no such curve, though single readings can be large; an effect the other way counts as inactive or inconclusive. Potency means the concentration at half of the fitted maximal effect.

SMILES | KB-3-1 tox | SW480 rerep | MCF10A rereplic | RORg inh | Gal4-VP16 FLuc | KB-V1 cytotox
CCCn1c(COc2ccccc2)nc2ccccc21 | i | -1.1% | ? | 12.6µM* | 0.1% | ?
CC1CN(C(=O)CCNS(=O)(=O)c2ccc(Br)cc2)CC(C)O1 (stereo unspecified) | i | -2.0% | 5.4% | . | . | i
O=C(NC1CCCCC1)N1CCCC(c2nc(-c3cccs3)no2)C1 (stereo unspecified) | i | 26.4% | ? | 26.3% | 5.3% | i
O=C(NCc1cccc(C(F)(F)F)c1)C1CCCN(c2ncccn2)C1 (stereo unspecified) | i | 1.1% | -6.5% | 4.7% | -3.5% | i
O=C(Nc1ccccc1)c1ccc(-n2nncc2-c2ccccc2)cc1 | i | . | . | . | . | i
Cc1sc(-c2cc3ccccc3oc2=O)nc1-c1ccc(Cl)cc1 | i | . | . | . | . | i
CC(=O)/C(C#N)=C1\NC(=O)C(Cc2ccccc2)S1 (stereo unspecified) | 14.6µM* | ? | 23.7% | 1.9% | -4.7% | 13µM*
CC(=O)Nc1ccc(NC(=O)C2(c3cccs3)CCOCC2)cc1 | i | . | . | . | . | i
O=c1[nH]c2ccccc2nc1-c1c[nH]c2ccccc12 | i | 0.731µM* | 24.8% | 0.9% | -6.3% | i
CCOC(=O)C1CCN(S(=O)(=O)c2cccc(-c3cn4cc(C)ccc4n3)c2)CC1 | i | -3.7%[9.22 µM] | 1.7% | -18.7% | 17.8µM* | i
CN(C)S(=O)(=O)c1cccc(-c2cn3cc(Cl)ccc3n2)c1 | i | -1.8% | -5.5% | 12.3% | ? | 16.4µM*
O=C(c1cccn2c(=O)c3cc(Cl)ccc3nc12)N1CCN(c2ccccc2F)CC1 | i | . | . | . | . | i
CC1(O)C(c2ccccc2)=Nc2ccccc21 (stereo unspecified) | i | . | . | . | . | i
CC(=O)/C(=N\Nc1cccc(Cl)c1)Sc1cccc2cccnc12 | i | -6.0% | 3.5% | 3.16µM* | ? | i
c1ccc(N2CCN(Cc3nnc(-c4ccc5c(c4)OCO5)o3)CC2)cc1 | i | . | . | . | . | i
Cc1ccccc1OCc1nnc(SCC(=O)O)n1Cc1ccccc1 | i | ? | -4.5% | -19.7% | -1.3% | i
COc1ccccc1CNC(=O)c1ccc(CSc2nc3ccncc3n2Cc2cccc(F)c2)cc1 | i | . | . | . | . | i
O=C(NCc1ccccn1)c1ccc(NS(=O)(=O)c2cccc([N+](=O)[O-])c2)cc1 | i | -3.9% | 11.7% | . | . | i
CCOC(=O)C1=C(CN2CCCCC2)NC(=O)NC1c1cc(C)ccc1C (stereo unspecified) | i | -0.6% | 5.0% | 22.0% | -3.6% | 10.3µM*!
COc1ncc(-c2ccc(N3C(c4ccsc4)=Cc4ccc(F)cc4C3CC(C)=O)cc2)cn1 (stereo unspecified) | i | . | . | . | . | i
Cc1cc(C)nc(Sc2ncnc3sc4c(c23)CCC4)n1 | ? | 13µM* | -182.0%[0.0737 µM] | ? | -22.4% | ?
CCOC(=O)N1CCC(NC(=O)c2cc(S(=O)(=O)N3CCC4(CC3)OCCO4)ccc2F)CC1 | i | 1.4% | 12.1% | ? | -28.8% | 23.1µM*
Cc1cc(C(=O)N/N=C/c2cc(N=Nc3ccccc3)ccc2O)n[nH]1 | ? | ? | 8.4% | 10µM* | 11.2µM* | ?
COc1ccccc1C(=O)NC(C)C(c1cccs1)N1CCN(C)CC1 (stereo unspecified) | i | 3.4% | -8.6% | ? | -7.0% | 18.4µM*
Brc1ccc(-c2nn3c(-c4ccncc4)nnc3s2)o1 | . | . | . | 17.0% | 0.7% | .
SMILES | KB-3-1 tox | SW480 rerep | MCF10A rereplic | RORg inh | Gal4-VP16 FLuc | KB-V1 cytotox
Cc1ccc2[nH]cc(C(O)c3c[nH]c4ccc(C)cc34)c2c1 | i | . | . | . | . | i
COc1ccc(CN(C)C(=O)c2cccc(NS(=O)(=O)c3ccccc3)c2)cc1F | i | -2.4% | 3.2% | 0.0% | 14.8% | 8.2µM*
COc1ccc(NC(=O)CSc2c3c(nc4ccccc24)CCCC3)c(OC)c1 | i | ? | 20.6µM* | -21.0% | ? | i
C/C(=N\NC(=O)C(c1ccccc1)c1ccccc1)c1ccccn1 | 13µM* | -37.1% | ? | 0.631µM* | 1.58µM* | i
O=C(COc1ccc(-c2nnc(N3CCCCC3)c3ccccc23)cc1)N1CCCCC1 | ? | 10.3% | ? | ? | ? | ?
Cc1cccc(-n2c(-c3ccco3)nc3c(cnn3-c3ccc(F)cc3)c2=O)c1 | ? | . | . | . | . | i
Cc1cccc(OC(C)C(=O)Nc2ncn[nH]2)c1 (stereo unspecified) | i | . | . | . | . | i
CN(CC(=O)Nc1cccc(F)c1)CC(=O)Nc1cccc(S(=O)(=O)N2CCCCCC2)c1 | ? | -8.6% | 16.2% | 24.7% | -3.3% | 18.4µM*
O=C(Nc1ccc(Cl)cc1)c1ccc(-n2cccn2)c([N+](=O)[O-])c1 | ? | 3.8% | ? | 81.3% | ? | 14.6µM*
Cc1cc(/C=C2\SC(=Nc3ccccc3)NC2=O)c(C)n1-c1ccc(S(N)(=O)=O)cc1 | 4.11µM* | 7.31µM* | 17.4% | ? | -2.4% | ?
CCC(=O)Nc1cccc(-c2ccc(N3CCCCC3)nn2)c1 | i | 2.1% | -4.4% | 2.51µM* | 2.82µM* | i
CCOc1ccc(NC(=O)NCCCN2CCCC2)cc1 | i | -0.3% | -0.1% | -0.4% | 12.6% | i
CS(=O)(=O)c1ccc(-c2nnc(NC(=O)c3ccc(S(=O)(=O)N4CCCC4)cc3)o2)cc1 | i | -5.4% | 12.2% | . | . | i
Cc1ccc(SCc2ccc(C(=O)Nc3cc([N+](=O)[O-])ccc3C)cc2)cc1 | i | ? | -7.1% | 13.2% | ? | i
Cc1cc(C(=O)NC(=S)Nc2ccccc2N2CCOCC2)ccc1[N+](=O)[O-] | ? | -3.5% | ? | 2.82µM* | 14.1µM* | i
OCCCn1c(-c2ccccc2)n[nH]c1=S | i | -0.7% | -1.2% | -44.6% | -9.0% | i
Cn1c(=O)c2c(nc(CN3CCc4ccccc4C3)n2Cc2ccc(F)cc2)n(C)c1=O | i | ? | 10.6% | . | . | 9.2µM*
CC1CCN(S(=O)(=O)c2ccc(C(=O)Nc3nnc(-c4ccncc4)o3)cc2)CC1 | ? | 16.4µM* | ? | 1.12µM* | 3.98µM* | ?
COCCCNC(=O)c1ccc(Cn2c(=O)c3ccccc3n(Cc3ccccc3C#N)c2=O)cc1 | ? | 20.6% | 23.1µM* | 11.7% | -9.6% | i
Cc1cc(C)c2nc(SCC(=O)N3CC(=O)Nc4ccccc43)c(C#N)cc2c1 | 0.651µM* | 1.3µM* | 0.82µM* | -7.9% | -0.4% | 0.731µM*
